# This is a sample that favours compounds with a hit; in the whole collection about 12% have one here.
# Pf growth 96h – Primary qHTS for delayed death inhibitors of the malarial parasite plastid, 96 hour incubation | 320,000 compounds, 6.9% hits | P. falciparum luciferase reporter growth, 96 h | Potency, µM (highest dose often 28.7 µM), without a hit: at the highest dose activity change, negative = inhibition, most hits filed as inhibitors; also: % is scaled to controls: 0 for no effect and ±100 for the full control effect
#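 Erythrocytes infected with luciferase-expressing P. falciparum were dispensed at 2% hematocrit and 0.05% parasitemia (final), then incubated with compounds 96 hours at 37 C in 5% CO2. Luminescence after detection reagent addition reported growth.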
# Pf growth 48h – Primary qHTS for delayed death inhibitors of the malarial parasite plastid, 48 hour incubation. Potency, µM (highest dose often 28.7 µM), for the others: at the top dose activity change, negative = inhibition, most hits filed as inhibitors. P. falciparum luciferase growth in erythrocytes, 48 h. AID 504832, 2011. 310,000 compounds, 5.9% hits; also: % is scaled to controls: 0 for no effect and ±100 for the full control effect
#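 Compounds are pin-transferred into medium, infected erythrocytes (2% hematocrit, 0.1% parasitemia final) are added, and plates sit one parasite generation at 37 C in 5% CO2. Detection reagent is then added and luminescence measured.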
# SARS PLP yeast – qHTS of Yeast-based Assay for SARS-CoV PLP. S. cerevisiae expressing SARS-CoV PLpro, growth rescue. Potency, µM (doses to about 32.9 µM), inactives show at the top dose activity, positive = growth rescue, actives largely listed as activators. 330,000 compounds, 0.19% hits; calls by dose curve; also: 0% is about no effect; nearly all actives have a fitted effect of over 55% in size
# Sm TGR block – qHTS Assay for the Inhibitors of Schistosoma Mansoni Peroxiredoxins; AID 485364, 2010; purified TGR, DTNB reduction, TNB absorbance 405 nm; Schistosoma mansoni thioredoxin glutathione reductase (TGR), Q962Y6; Potency, µM (series often up to 114 µM), for the others: top-dose activity change, negative = inhibition, hits mostly inhibitors; 360,000 compounds, 3% hits; also: % is scaled to controls: 0 for no effect and ±100 for the full control effect; nearly all actives have a fitted effect of over 60% in size
#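 TGR 20 nM + NADPH 100 uM (dispensed conc.), cpd preinc 15 min RT; start with NADPH (500 uM addition) then DTNB (15 mM addition). Kinetic TNB absorbance, 405 nm filter. Four-parameter Hill fit across titration.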
# * hit, by the source's call; ? = inconclusive; . = no result shown; [ ] = dose if it differs, or a comment. Unless noted, calls follow the shape of the dose curve; as a rule, active = well fitted curve in the direction sought with a large enough effect; inconclusive = small, poorly fitted or top-dose-only effect, or another doubt; inactive = no such curve, though single readings can be large; an effect the other way counts as inactive or inconclusive. Potency is read from the fitted curve at half-maximal effect.
SMILES,Pf growth 96h,Pf growth 48h,SARS PLP yeast,Sm TGR block
O=C(Nc1cccc(C(F)(F)F)c1)c1cccnn1,-6%,13%,-4%,89µM*
COc1ccc(NC(=O)CC2C(=O)N(c3ccccc3)C(=O)N2Cc2ccco2)cc1 (centres undefined),93%,9%,-4%,-13%
COc1ccc(CNC(=O)C(=O)c2cn(CC(=O)N3CCOCC3)c3ccccc23)cc1,-2%,34%,-4%,2%
N#Cc1ccc(C23CC4(C2)[C@H](CN(Cc2ccc(C(F)(F)F)cc2)[C@@H]4c2ccccc2)C3c2ccc(C(F)(F)F)cc2)cc1 (some centres undefined),-18%,-20%,-2%,-22%
Cc1cc(=O)oc2c(C)c(OCC(=O)N(C)C)ccc12,?,23%,-1%,4%
Cc1cc(C)nc(NS(=O)(=O)c2ccc(NC(=O)Cc3ccccc3F)cc2)n1,3%,7%,-1%,-3%
O=C(NNc1nc(Nc2ccccc2)nc(N2CCOCC2)n1)Nc1ccc(Cl)cc1,178%,10µM*,-5%,7%
CC1=NN2C(=N)/C(=C\c3cc(C)n(-c4cccc(C)c4)c3C)C(=O)N=C2S1,?,?,0%,-1%
Cc1ccc(O)c(C(=O)c2cc(C#N)c(=O)n(Cc3ccccc3)c2)c1,7%,-12%,4%,-9%
O=C(CN1C(=O)c2ccccc2S1(=O)=O)c1ccccc1,.,89%,1%,-19%
COc1ccc(OC)c(Nc2nc(-c3sc(NC(=O)C(C)(C)C)nc3C)cs2)c1,3.3µM*,9.3µM*,-2%,0%
Cc1ccccc1/C=C/C(=O)c1ccc([N+](=O)[O-])o1,?,?,-16%,2µM*
O=C(NCc1ccccc1)Nc1cccn(Cc2c(F)cccc2Cl)c1=O,-39%,-24%,1%,.
CCCN1C(=O)C2(c3ccccc31)c1c(oc3ccc(F)cc3c1=O)C(=O)N2CCCOC(C)C (centres undefined),.,.,.,-2%
NC(=O)C1CN(S(=O)(=O)c2ccc(Cl)cc2F)c2ccccc2O1 (centres undefined),3%,-21%,0%,40µM*
Cc1ccc2c(CN3CC=C(c4ccccc4)CC3)cc(=O)oc2c1C,3.3µM*,5.2µM*,4%,-18%
Cc1cc(Cl)ccc1C(=O)C1CCCN(C(=O)c2ccoc2)C1 (centres undefined),-3%,-2%,-3%,-16%
COc1ccccc1S(=O)Cc1ccc(C(=O)NCCc2ccc(Cl)cc2)o1 (centres undefined),?,.,12%,40µM*
CCc1cccc(NC(=O)CSC2=NS(=O)(=O)c3ccccc32)c1,-101%,.,-8%,3.2µM*
O=C(COc1ccc(Cl)cc1Cl)N(C1CCCCC1)C1CCS(=O)(=O)C1 (centres undefined),10µM*,?,-7%,-4%
COc1ccc(C2C(C(=O)Nc3cc(OC)c(OC)c(OC)c3)c3ccccc3C(=O)N2C)cc1 (centres undefined),16%,2.1µM*,2%,5%
Cc1ccc(C)c(NS(=O)(=O)c2ccc(NC(=O)c3ccco3)cc2)c1,12µM*,10µM*,?,3%
COc1ccccc1-c1n[nH]c(=S)n1Cc1ccccc1,-9%,?,5%,0%
CCOCCCn1cc(C(=O)c2cc(Br)ccc2O)cc(C#N)c1=O,?,5.2µM*,-4%,-34%
O=c1[nH]c(N/N=C/c2cc3c(cc2[N+](=O)[O-])OCO3)nc2ccccc12,?,37%,-2%,1%
SMILES,Pf growth 96h,Pf growth 48h,SARS PLP yeast,Sm TGR block
O=[N+]([O-])c1cccc(/C=N/Nc2nc(N3CCOCC3)nc(N3CCOCC3)n2)c1,70%,-24%,11%,-14%
O=C(CCN1CCc2ccccc2C1)Nc1cccc(F)c1,4.1µM*,2%,-2%,0%
COc1cccc(/C=C2\Oc3ccc(O)cc3C2=O)c1O,-10%,5.2µM*,0%,-17%
CCOc1ccc2c(c1)c(=O)c(C(=O)c1ccc3c(c1)OCO3)cn2Cc1cccc(F)c1,.,.,.,-2%
CCc1ccc2c(c1)C1(C(=O)N2)N2CCCC2C(C(=O)c2ccc3ccccc3c2)C12C(=O)Nc1ccccc12 (centres undefined),2.3µM*,?,-15%,-2%
Oc1ccccc1N=Nc1ccccc1O,68%,2.6µM*,-24%,3%
CCOc1nc2cnccc2n(CC(=O)Nc2cccc(C)c2)c1=O,13%,6%,?,-26%
Cc1cc(-c2nnc(CCC(=O)N(C)CCc3ccccc3)o2)no1,9%,25%,0%,1%
CC(=O)Nc1ccc(C2=NNC(=Nc3ccc(S(=O)(=O)N4CCOCC4)cc3)SC2)cc1,12µM*,?,0%,-2%
COc1ccc(Nc2nc(CC(C)=O)ns2)cc1OC,-6%,?,-2%,13µM*
Cc1cc(=O)n2[nH]c(NCc3ccc(F)cc3)nc2n1,.,.,.,-1%
CC1CCc2cc(F)cc3c(O)c(C(=O)NCc4ccco4)c(=O)n1c23 (centres undefined),8%,2%,-6%,-12%
O=C(Cn1nc(-c2nn(CC(=O)c3ccccc3)c3[n+]2CCCCC3)[n+]2c1CCCCC2)c1ccccc1,-23%,?,0%,-3%
COC(=O)C1=C(c2cccc(C#N)c2)C[C@@H]2CC[C@H]1N2C(=O)NCc1cccc2ccccc12,?,8.3µM*,0%,-10%
Cc1ccc2c(c1)c(=O)c1ccccc1n2CCCC(=O)Nc1ccc(C)c(F)c1,.,.,.,-4%
CCC(=O)N1N=C2C3CCN(CC3)C2C1c1ccc(C)cc1 (centres undefined),4.1µM*,14%,13%,2%
CCOC(=O)CN1N=C(c2ccc(Cl)cc2)CCC1=O,13µM*,9%,3%,-12%
CC/C=C/CC(=O)N[C@@H](c1ccccc1)[C@@H](O)C(=O)O[C@H]1C[C@@]2(O)[C@@H](OC(=O)c3ccccc3)C3[C@](C)(C(=O)[C@H](OC(C)=O)C(=C1C)C2(C)C)[C@@H](O)C[C@H]1OC[C@@]31OC(C)=O (some centres undefined),0.33µM*,0.47µM*,0%,-15%
COC(=O)c1c(-c2ccc(C)cc2)csc1NC(=S)NC(=O)c1ccc(F)cc1,8.3µM*,?,-4%,2%
Cc1nc(N/N=C/c2ccccn2)sc1C,-100%,-71%,-86%,-8%
O=C(O)c1ccc(/C=N/NC(=O)c2cc3ccccc3cc2O)cc1,.,.,9%,.
O=c1oc2ccccc2cc1-c1cn2cc(Cc3ccc(Br)cc3)sc2n1,.,.,.,5%
COc1cc(NC(=O)N2CCN(c3cc(-c4noc(C)n4)ccc3C)CC2)cc(OC)c1OC,.,.,.,0%
COc1cc(OC)c(N(C)S(=O)(=O)c2cccc(C(=O)NC(C)C3CC4CCC3C4)c2)cc1Cl (centres undefined),2.6µM*,-7%,1%,1%
Cc1ccccc1NC(=O)C1CCN(c2cc(-c3ccccc3)nc3ncnn23)CC1,-19%,7.4µM*,27%,-10%
O=C1CN(C(=O)COC(=O)c2ccc(N3CCCCCC3)c([N+](=O)[O-])c2)c2ccccc2N1,6.6µM*,?,-4%,-8%

# Bioassay records from PubChem.
